{"source": "PubChem BioAssay (NCATS)", "note": "Results filed as inconclusive are left out. A call without a number means that no potency is given here. Unmarked numbers belong to inactive results. Activity calls are given as the source filed them. The call rests on the fitted dose curve; in most records, active means well fitted inhibition curve with a large enough effect; inconclusive means small, poorly fitted or top-dose-only effect; inactive means flat fitted curve, though single readings scatter. Potency means the concentration at half of the fitted maximal effect.", "data": [{"assay": "P-glycoprotein substrates identified in KB-8-5-11 adenocarcinoma cell line, qHTS therapeutic library screen (AID 1346987); further: nearly all actives have a fitted effect of over 65% in size", "details": "KB-8-5-11 (P-gp overexpressing) viability, CellTiter-Glo, 72 h; series mostly up to 44.5 µM", "summary_of_the_method": "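Human cervical adenocarcinoma KB-8-5-11 cells, selected in colchicine to over-express P-gp and assayed without it, were exposed for 72 h to titrated compounds. An ATP-based luminescent viability signal gave AC50.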", "values": [{"smiles": "Cn1cncc1C(N)(c1ccc(Cl)cc1)c1ccc2c(c1)c(-c1cccc(Cl)c1)cc(=O)n2C", "note": "(stereo unspecified)", "Potency": "3.26 µM (active)"}, {"smiles": "COc1cc(O)cc(C)c1C(=O)O[C@H]1[C@@H](OC(C)=O)[C@H](n2ccc(=O)[nH]c2=O)O[C@@H]1CO", "Potency": "inactive"}, {"smiles": "CC(C)(C)Nc1nc(Nc2ccc(C(N)=O)cc2)cc(N)c1C#N", "Potency": "2.06 µM (active)"}, {"smiles": "CCOc1ccc(S(=O)(=O)n2c(C)nc3ccccc32)cc1", "Potency": "inactive"}, {"smiles": "Cc1cc(C)c(Nc2ccnc(Nc3ccc(C#N)cc3)n2)c(C)c1", "Potency": "9.2 µM (active)"}, {"smiles": "C[C@H](NC(=O)CCc1nc2ccccc2c(=O)[nH]1)c1ccccc1", "Potency": "inactive"}, {"smiles": "COc1ccc(C(=O)Nc2ncc(-c3ccc(C(=O)O)cc3)s2)cc1", "Potency": "2.91 µM (active)"}, {"smiles": "COC(=O)C12C(=O)C(C)=C(O)C1(C)C(C)=CC1C3(CO)CCC(O)C(C)(C)C3CCC12C", "note": "(stereo unspecified)", "Potency": "inactive"}, {"smiles": "CC1(C)CC[C@]2(C(=O)O[C@@H]3O[C@H](CO)[C@@H](O)[C@H](O)[C@H]3O)CC[C@]3(C)C(=CCC4[C@@]5(C)CC[C@H](O[C@@H]6O[C@H](C(=O)O)[C@@H](O)[C@H](O)[C@H]6O)[C@@](C)(CO)C5CC[C@]43C)C2C1", "note": "(stereo partly specified)", "activity change, negative = cytotoxicity": "-4.65% [at 9.29 µM]"}, {"smiles": "C/C=C(\\C)C(=O)O[C@H]1[C@@H](O[C@]2(COC(=O)CC(C)C)O[C@H](COC(=O)C(C)CC)[C@@H](OC(C)=O)[C@@H]2O)O[C@H](COC(C)=O)[C@@H](O)[C@@H]1O", "note": "(stereo partly specified)", "Potency": "inactive"}, {"smiles": "COC(=O)c1ccccc1O[C@@H]1O[C@H](CO)[C@@H](O)[C@H](O)[C@H]1O[C@@H]1O[C@@H](C)[C@H](O)[C@@H](O)[C@H]1O", "Potency": "inactive"}]}]}
